Results: PMC5540273 (PLoS ONE, 2017)

Experiments:
Settings in all cases: concentration: 1 μM, replicates: in singlicate; n = 1
TLK1 = tested on: TLK1
TLK2 = tested on: TLK2
TNIK = tested on: TNIK
TNK1 = tested on: TNK1
TNK2 = tested on: TNK2
TNNI3K = tested on: TNNI3K
TRKA = tested on: T1, TRKA
T1 construct: gene NTRK1

TRKB = tested on: TRKB
TRKC = tested on: T2, TRKC
T2 construct: gene NTRK3

TRPM6 = tested on: TRPM6
TSSK1B = tested on: TSSK1B
TSSK3 = tested on: TSSK3
TTK = tested on: TTK
TXK = tested on: TXK
[1] = tested on: TYK2(JH1domain-catalytic)
[2] = tested on: TYK2(JH2domain-pseudokinase)
TYRO3 = tested on: TYRO3
ULK1 = tested on: ULK1
ULK2 = tested on: ULK2
ULK3 = tested on: ULK3
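Further: KINOMEscan kinase panel screen.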

| Structure (SMILES) | %Inh (TLK1) [%] | %Inh (TLK2) [%] | %Inh (TNIK) [%] | %Inh (TNK1) [%] | %Inh (TNK2) [%] | %Inh (TNNI3K) [%] | %Inh (TRKA) [%] | %Inh (TRKB) [%] | %Inh (TRKC) [%] | %Inh (TRPM6) [%] | %Inh (TSSK1B) [%] | %Inh (TSSK3) [%] | %Inh (TTK) [%] | %Inh (TXK) [%] | %Inh [1] [%] | %Inh [2] [%] | %Inh (TYRO3) [%] | %Inh (ULK1) [%] | %Inh (ULK2) [%] | %Inh (ULK3) [%] |
| --- | --- | --- | --- | --- | --- | --- | --- | --- | --- | --- | --- | --- | --- | --- | --- | --- | --- | --- | --- | --- |
| NS(=O)(=O)c1cccc(N/C=C2\C(=O)Nc3ccc(S(=O)(=O)Cc4c(Cl)cccc4Cl)cc32)c1 [GSK398099] | 75 | 0 | 91.8 | 0 | 26 | 4 | 49 | 0 | 29 | 37 | 21 | 14 | 0 | 6 | 30 | 27 | 0 | 13 | 4 | 19 |
| Cc1c(Cn2c3ccccc3n3c(=O)cc(N4CCOCC4)nc23)cccc1C(F)(F)F [GSK2306394] | 5 | 0 | 0 | 0 | 3 | 0 | 0 | 0 | 0 | 0 | 3 | 0 | 27 | 0 | 26 | 0 | 0 | 21 | 0 | 7 |
| Cc1c(Cn2c(C)c(C)n3c(=O)cc(N4CCOCC4)nc23)cccc1C(F)(F)F [GSK2328680] | 0 | 0 | 0 | 0 | 13 | 0 | 12 | 0 | 21 | 0 | 11 | 7 | 0 | 20 | 5 | 4 | 0 | 9 | 0 | 14 |
| Fc1ccc(-c2nn3cccc(F)c3c2-c2ccncc2)cc1 [GW475620] | 0 | 0 | 32 | 0 | 12 | 0 | 15 | 0 | 2 | 0 | 0 | 14 | 14 | 5 | 22 | 9 | 0 | 12 | 0 | 12 |
| COc1cccc(C2=C(Nc3cc(Cl)c(O)c(Cl)c3)C(=O)NC2=O)c1 [SB-390767] | 0 | 0 | 0 | 23 | 26 | 13 | 0 | 0 | 0 | 15 | 0 | 16 | 7 | 15 | 28 | 39 | 29 | 32 | 0 | 13 |
| CS(=O)(=O)CCNCc1nc(-c2ccc3ncnc(Nc4ccc(OCc5ccccc5)c(Cl)c4)c3c2)cs1.Cl [GW582764] | 0 | 0 | 0 | 4 | 14 | 0 | 0 | 41 | 54 | 0 | 19 | 8 | 0 | 6 | 30 | 35 | 0 | 5 | 0 | 3 |
| Cc1cnc(N)c(/C=C/c2cncc(C(=O)NCCc3ccc(Cl)cc3Cl)c2)c1.Cl [GSK190937] | 0 | 0 | 9 | 0 | 11 | 0 | 35 | 0 | 0 | 0 | 6 | 0 | 0 | 4 | 0 | 9 | 0 | 0 | 0 | 0 |
| Cc1ccc(NC(=O)Nc2ccc(Cl)cc2)cc1-c1ccc(C(=O)Nc2ccncc2)cc1 [GSK1398472] | 0 | 0 | 0 | 0 | 16 | 25 | 0 | 0 | 9 | 14 | 0 | 11 | 0 | 47 | 62 | 13 | 4 | 8 | 0 | 0 |
| CSc1ccc(-c2nc3n(c2-c2ccncc2)CCC3)cc1 [SKF-105561] | 31 | 0 | 7 | 0 | 0 | 49 | 0 | 4 | 46 | 0 | 0 | 0 | 14 | 11 | 0 | 0 | 0 | 18 | 0 | 33 |
| Cc1ccc(-c2nc(Nc3ccncc3)c3ccccc3n2)s1 [GSK189015] | 0 | 0 | 8 | 29 | 19 | 14 | 44 | 0 | 0 | 15 | 15 | 17 | 40 | 53 | 24 | 76 | 12 | 12 | 5 | 7 |
| CC(=O)c1cccc(NC(=O)NC2CCN(c3ccnc(Nc4ccc(F)cc4)n3)C2)c1 (stereo not drawn) [GSK1379710] | 12 | 25 | 3 | 0 | 7 | 5 | 56 | 69 | 81 | 32 | 39 | 32 | 23 | 16 | 26 | 22 | 0 | 2 | 4 | 10 |
| COc1ccc(Nc2nccc(-c3ccc(NC(=O)c4cc5cc(F)ccc5[nH]4)cc3)n2)cc1 [GSK1229496] | 23 | 0 | 0 | 47 | 0 | 0 | 9 | 13 | 0 | 0 | 0 | 22 | 0 | 0 | 23 | 0 | 0 | 0 | 0 | 8 |
| CCc1ccc(-c2ccc3c(c2)-c2n[nH]cc2S(=O)(=O)N3C)cc1 | 28 | 0 | 9 | 34 | 0 | 0 | 0 | 0 | 0 | 0 | 0 | 0 | 0 | 14 | 0 | 5 | 0 | 0 | 0 | 0 |
| COc1ccc(Nc2nccc(N3CCC(NC(=O)C(C)c4ccc(Cl)cc4)C3)n2)cc1 (stereo not drawn) [GSK1379735] | 0 | 0 | 10 | 0 | 15 | 6 | 19 | 0 | 11 | 1 | 1 | 24 | 29 | 21 | 28 | 1 | 22 | 9 | 9 | 9 |
| O=C1NC(=O)C(c2ccc(Cl)cc2)=C1Nc1cccc(Cl)c1 [SB-317651] | 12 | 0 | 0 | 0 | 0 | 0 | 23 | 21 | 0 | 0 | 0 | 18 | 0 | 12 | 0 | 0 | 0 | 11 | 25 | 1 |
| CNC(=O)c1ccc(C)c(-n2c(C)cc(OCc3ccc(F)cc3F)c(Br)c2=O)c1 | 0 | 0 | 0 | 0 | 0 | 0 | 0 | 0 | 0 | 0 | 0 | 0 | 0 | 0 | 0 | 0 | 0 | 0 | 0 | 0 |
| Cn1cnc2c(N)ncnc21 [SKF-97623] | 74 | 0 | 0 | 3 | 0 | 0 | 56 | 24 | 7 | 0 | 0 | 0 | 0 | 0 | 0 | 0 | 0 | 0 | 0 | 0 |
| O=C(Nc1n[nH]c2nc(-c3cccs3)c(Br)cc12)C1CCCC1 [SB-743341] | 0 | 0 | 0 | 0 | 0 | 0 | 16 | 22 | 9 | 0 | 24 | 0 | 37 | 7 | 0 | 7 | 1 | 26 | 32 | 0 |
| COc1cccc(NC(=O)Nc2ccc(C)c(-c3ccc(C(=O)Nc4ccncc4)cc3)c2)c1 [GSK1398474] | 11 | 0 | 0 | 10 | 16 | 20 | 4 | 0 | 2 | 31 | 0 | 6 | 13 | 0 | 0 | 0 | 0 | 6 | 0 | 0 |
| O=C(Nc1n[nH]c2nc(-c3ccco3)c(Br)cc12)C1CCN(Cc2ccccc2)C1.O=C(O)[C@H](O)[C@@H](O)C(=O)O (stereo not drawn) [SB-742034] | 5 | 6 | 17 | 13 | 6 | 0 | 48 | 17 | 0 | 1 | 0 | 0 | 4 | 0 | 5 | 0 | 0 | 5 | 19 | 6 |
| O=c1cc(N2CCOCC2)nc2n(Cc3cccc(Cl)c3Cl)c3ccccc3n12 [GSK2299009] | 2 | 0 | 1 | 6 | 9 | 17 | 18 | 0 | 0 | 36 | 10 | 20 | 8 | 0 | 0 | 0 | 0 | 18 | 0 | 2 |
